Experimental data taken from PubChem BioAssay (NCATS).
Results filed as inconclusive are left out. Calls of active or inactive are those of the source. Unless noted, calls follow the shape of the dose curve; as a rule, active = well fitted curve in the direction sought with a large enough effect; inconclusive = small, poorly fitted or top-dose-only effect, or another doubt; inactive = no such curve, though single readings can be large; an effect the other way counts as inactive or inconclusive.

Legend:
[1] = biological target: Glutathione peroxidase 1 (Homo sapiens) (UniProt P07203); experiment: Primary qHTS Assay for Inhibitors of Recombinant Selenoprotein Glutathione Peroxidase 1 (GPX1) (AID 1845191); also: nearly all actives have a fitted effect of over 65% in size
Sequence of Glutathione peroxidase 1 (Homo sapiens) (P07203 whole entry, looked up): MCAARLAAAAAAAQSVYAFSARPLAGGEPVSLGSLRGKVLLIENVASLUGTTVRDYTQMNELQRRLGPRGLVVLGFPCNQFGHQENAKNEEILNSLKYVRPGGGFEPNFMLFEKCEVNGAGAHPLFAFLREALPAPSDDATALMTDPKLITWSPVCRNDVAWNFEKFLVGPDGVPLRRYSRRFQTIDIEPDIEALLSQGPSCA
Summary of the method: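 10 nM GPX1 + cpd, 30 min RT; start w/ 1 mM GSH, 0.5 mM cumene hydroperoxide, 0.5 mM NADPH, 100 nM GR, 0.01% BSA; buffer 50 mM Tris-HCl pH 7.5, 2 mM EDTA, 150 mM NaCl; Fl 340/450, 0 & 15 min.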

[2] = biological target: Phospholipid hydroperoxide glutathione peroxidase GPX4 (Homo sapiens) (UniProt P36969); experiment: Primary qHTS Assay for Inhibitors of Recombinant Selenoprotein Glutathione Peroxidase 4 (GPX4) (AID 1845192); also: nearly all actives have a fitted effect of over 65% in size
Sequence of Phospholipid hydroperoxide glutathione peroxidase GPX4 (Homo sapiens) (P36969 whole entry, looked up): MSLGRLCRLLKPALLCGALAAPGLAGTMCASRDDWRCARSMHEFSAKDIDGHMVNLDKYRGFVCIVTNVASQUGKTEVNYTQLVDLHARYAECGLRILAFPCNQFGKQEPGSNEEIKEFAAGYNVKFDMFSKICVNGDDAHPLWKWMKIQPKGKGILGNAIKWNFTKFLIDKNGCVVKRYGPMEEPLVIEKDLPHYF
Summary of the method: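 NADPH consumption, followed by fluorescence at 340/450 nm between 0 and 15 min, reports GPX4 activity via coupled glutathione reductase (100 nM). Enzyme 200 nM was pre-exposed to compound 30 min; 0.5 mM cumene hydroperoxide and 1 mM GSH served as substrates.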

[3] = biological target: Luciferin 4-monooxygenase (Photinus pyralis) (UniProt P08659); experiment: Primary firefly luciferase (FLuc) qHTS assay for identification of artifact compounds. (AID 1845220); also: nearly all actives have a fitted effect of over 60% in size; also: potency is read from the fitted curve at half-maximal effect
Summary of the method: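 Compounds sat 15 min at room temperature with 10 uM luciferin and 10 uM ATP (pH 7.6 Tris acetate). Firefly luciferase (10 nM final) was then added, and luminescence was read 5 min later. Data normalized to no-enzyme and DMSO controls were Hill-fitted.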

[4] = Primary fluorescence-based thiol-reactive (MSTI) qHTS assay for identification of artifact compounds. (AID 1845221);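 also: series mostly up to about 54 µM; thiol-reactive compounds lower the probe fluorescence signal; nearly all actives have a fitted effect of over 65% in size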
Summary of the method: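 MSTI probe at 4 uM final in 2% DMSO/PBS pH 7.4; compounds, 1 h at room temperature in dark. Fluorescence Ex/Em 525/598 nm, normalised to Acetyl-MSTI and MSTI, fitted to 4-parameter Hill.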

[5] = test system: Nanoluciferase (engineered Oplophorus gracilirostris luciferase); experiment: Primary Nanoluciferase (NLuc) qHTS assay for identification of artifact compounds. (AID 1845222);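 also: series mostly up to about 54 µM; 0% = DMSO and -100% = no enzyme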
Summary of the method: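 Luminescence from secreted NLuc (filtered, 1:55-diluted S16 cell medium) read 5 min after Nano-Glo substrate; compounds preincubated 15 min, RT. Hill fits of inhibition normalized to DMSO and no-enzyme.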

[6] = Primary redox qHTS assay for identification of artifact compounds. (AID 1845223);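 also: 0% = DMSO and 100% = reference compound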
Summary of the method: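 Amplex Red (25 uM) and HRP (250 mU/mL) in HBSS, with compounds for 15 min, then 250 uM DTT for 30 min, room temperature, dark. Fluorescence 525/598 nm read; normalized to DMSO and 10 uM DA3003; Hill fit.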

[7] = qHTS drug screen for cell cycle checkpoint inhibitors in PARPi-resistant BRCA-mutant ovarian cancer cell lines. (AID 1963452; calls by dose curve; also: potency is read from the fitted curve at half-maximal effect); details: PEO1/OlaR viability, CellTiter-Glo luminescence, 96 h; for Z-AUC: stronger effect = lower value
Summary of the method: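 PEO1, PEO4 and PEO1/OlaR ovarian cancer cells, 600 per well, exposed 96 h at 37C to a dilution series. Viability read by CellTiter-Glo luminescence, normalized to DMSO and empty wells; activity summarized as Z-AUC.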

[8] = measured here: PEO1 parental Z-AUC

CCN1CCN(Cc2ccc(NC(=O)Nc3ccc(Oc4cc(NC)ncn4)cc3)cc2C(F)(F)F)CC1
-1.75: Z-AUC [7, 8]
-1.71: Z-AUC ([7]; measured here: PEO4 Z-AUC)
inactive: Potency [1] | Potency [2] | Potency [3] | Potency [4] | Potency [5] | Potency [6]
active: Potency [7] 4.9 µM

NC[C@@](O)(c1ccc(Cl)cc1)c1ccc(-c2cn[nH]c2)cc1
inactive: Potency [1] | Potency [2] | Potency [3] | Potency [4] | Potency [5] | Potency [6]
-1.28: Z-AUC ([7]; measured here: PEO4 Z-AUC)
active: Potency [7] 13.8 µM
-1.09: Z-AUC [7, 8]

O=C(O)c1ccc(CN2CCC(CN[C@@H]3C[C@H]3c3ccccc3)CC2)cc1
1.03: Z-AUC [7, 8]
inactive: Potency [1] | Potency [2] | Potency [3] | Potency [4] | Potency [5] | Potency [6] | Z-AUC [7] -0.0301
0.899: Z-AUC ([7]; measured here: PEO4 Z-AUC)

C[C@H](Nc1ncnc2nc[nH]c12)c1cc2ccc(F)cc2nc1-c1ccccn1
inactive: Potency [1] | Potency [2] | Potency [3] | Potency [4] | Potency [5] | Potency [6] | Z-AUC [7] -0.541
0.432: Z-AUC ([7]; measured here: PEO4 Z-AUC)
-0.257: Z-AUC [7, 8]

C[C@@H]1CCN(C(=O)N2CCCC2)C[C@@H]1N(C)c1ncnc2[nH]ccc12
inactive: Potency [1] | Potency [2] | Potency [3] | Potency [4] | Potency [5] | Potency [6] | Z-AUC [7] -0.093
1.07: Z-AUC ([7]; measured here: PEO4 Z-AUC)
0.799: Z-AUC [7, 8]

COC(=O)N[C@@H](C)CNc1nccc(-c2cn(C(C)C)nc2-c2cc(Cl)cc(NS(C)(=O)=O)c2F)n1
-0.157: Z-AUC ([7]; measured here: PEO4 Z-AUC)
inactive: Potency [1] | Potency [2] | Potency [3] | Potency [4] | Potency [5] | Z-AUC [7] -0.294
-0.151: Z-AUC [7, 8]

CC1=C(CO)C(=O)O[C@@H]([C@@H](C)[C@H]2CC[C@H]3[C@@H]4C[C@H]5O[C@]56[C@@H](O)C=CC(=O)[C@]6(C)[C@H]4CC[C@]23C)C1
-1.83: Z-AUC [7, 8]
-1.49: Z-AUC ([7]; measured here: PEO4 Z-AUC)
inactive: Potency [1] | Potency [2] | Potency [3] | Potency [4] | Potency [5] | Potency [6] | Z-AUC [7] -1.4

CC[C@@](C)(Nc1ccnc(-c2c[nH]c3ncccc23)n1)C(=O)NCC(F)(F)F
-0.4: Z-AUC ([7]; measured here: PEO4 Z-AUC)
-0.201: Z-AUC [7, 8]
inactive: Potency [1] | Potency [2] | Potency [3] | Potency [4] | Potency [5] | Potency [6] | Z-AUC [7] -1.18

CNC(=O)c1cc(Oc2ccc3nc(N[C@@H]4CCCC[C@H]4O)sc3c2)ccn1
active: Potency [3] 12 µM
-0.476: Z-AUC ([7]; measured here: PEO4 Z-AUC)
-0.612: Z-AUC [7, 8]
inactive: Potency [1] | Potency [2] | Potency [4] | Potency [5] | Potency [6] | Z-AUC [7] -0.222

COc1c(Nc2ncc(Cl)c(N[C@H]3[C@@H](C(N)=O)[C@@H]4C=C[C@H]3C4)n2)ccc2c1CC[C@@H](N1CCOCC1)CC2
0.18: Z-AUC [7, 8]
inactive: Potency [1] | Potency [2] | Potency [3] | Potency [4] | Potency [5] | Potency [6] | Z-AUC [7] 0.583
0.103: Z-AUC ([7]; measured here: PEO4 Z-AUC)

Cc1cc(O)c(-c2ccc([C@@H](C)CN(C)C)cc2)c2c1[nH]c(=O)c1sccc12
-2.02: Z-AUC ([7]; measured here: PEO4 Z-AUC)
inactive: Potency [1] | Potency [2] | Potency [3] | Potency [4] | Potency [5] | Potency [6] | Z-AUC [7] -1.8
-2.07: Z-AUC [7, 8]

COc1ccc(C(=O)C2CCN(CC(=O)N(Cc3nc4c(c(=O)[nH]3)COCC4)CC3CC3)CC2)cc1
-0.643: Z-AUC [7, 8]
-0.695: Z-AUC ([7]; measured here: PEO4 Z-AUC)
inactive: Potency [1] | Potency [2] | Potency [3] | Potency [4] | Potency [5] | Potency [6] | Z-AUC [7] -0.974

Cc1cc(Cl)ccc1COc1ccnn1-c1cc(C(=O)O)ccn1
inactive: Potency [1] | Potency [2] | Potency [3] | Potency [4] | Potency [6]

CCC[C@@H]1O[C@@H]2C[C@H]3[C@@H]4CCC5=CC(=O)C=C[C@]5(C)[C@H]4[C@@H](O)C[C@]3(C)[C@]2(C(=O)CO)O1
inactive: Potency [1] | Potency [2] | Potency [3] | Potency [4] | Potency [6]

O=C(c1ccc2nccnc2c1)N1CCCCC1
inactive: Potency [1] | Potency [2] | Potency [3] | Potency [4] | Potency [6]

C/C=C(\C)C(=O)OCC1OC(OC2OC(COC(=O)/C(C)=C/C)C(OC3OC(CO)C(OC(=O)/C(C)=C/C)C(OC(=O)/C(C)=C/C)C3O)C(O)C2O)C(O)C(O)C1OC1OC(CO)C(OC(=O)/C(C)=C/C)C(OC(=O)/C(C)=C/C)C1O (stereo not given)
inactive: Potency [1] | Potency [2] | outcome [3] inactive [at 11.6 µM] | activity change, negative = thiol reactive [4] 7.54% [at 11.5 µM] | redox activity (% of DA3003) [6] 2.12% [at 11.5 µM]

Nc1nc2c(c(=O)[nH]1)C[C@@H](CCc1ccc(C(=O)N[C@@H](CCC(=O)O)C(=O)O)cc1)CN2
inactive: Potency [1] | Potency [2] | Potency [3] | Potency [4] | Potency [6]

CC12CCC3c4ccc(O)cc4CCC3C1CC(OC1OC(C(=O)O)C(O)C(O)C1O)C2O (stereo not given)
inactive: Potency [1] | Potency [2] | Potency [3] | Potency [4] | Potency [6]

C[C@H](NC(=O)CCc1nc2ccccc2c(=O)[nH]1)c1ccccc1
inactive: Potency [1] | Potency [2] | Potency [3] | Potency [4] | Potency [6]

CCOC(=O)c1cc(C#N)c(N2CCC(C(=O)NS(=O)(=O)Cc3ccccc3)CC2)nc1C
inactive: Potency [1] | Potency [2] | Potency [3] | Potency [4] | Potency [6]

CC1(C=O)CC[C@]2(C(=O)O[C@@H]3O[C@H](CO)[C@@H](O)[C@H](O)[C@H]3O)CC[C@]3(C)C(=CCC4[C@@]5(C)C[C@H](O)[C@H](O[C@@H]6OC[C@@H](O)[C@H](O)[C@H]6O)[C@@](C)(CO)C5CC[C@]43C)C2C1 (stereo not given in full)
inactive: Potency [1] | Potency [2] | outcome [3] inactive [at 11.6 µM] | activity change, negative = thiol reactive [4] 182% [at 11.5 µM] | redox activity (% of DA3003) [6] 8.25% [at 11.5 µM]

CC(C)[C@@H](CS(=O)(=O)C(C)C)N1C(=O)[C@@](C)(CC(=O)O)C[C@H](c2cccc(Cl)c2)[C@H]1c1ccc(Cl)cc1
1.87: Z-AUC ([7]; measured here: PEO4 Z-AUC)
inactive: Potency [1] | Potency [2] | Potency [3] | Potency [4] | Potency [5] | Z-AUC [7] 1.18
1.37: Z-AUC [7, 8]
